# High-throughput results from PubChem BioAssay.
# Shown are actives, neighbours in structure and some others; about 3.2% of the full set was active somewhere.
# ERAP1 inh: inhibitors of human ERAP1 aminopeptidase; recombinant ERAP1, Leu-AMC fluorescence, 60 min; inhibition, % at 10.7 µM; hit rate 0.15% among 340,000; Q9NZ08; AID 652197;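 active = mean replicate inhibition of at least 30%, or all replicates individually reaching that 30% level; inactive = mean below 30% and not every replicate reaching it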
# Target sequence (Q9NZ08 whole entry, looked up): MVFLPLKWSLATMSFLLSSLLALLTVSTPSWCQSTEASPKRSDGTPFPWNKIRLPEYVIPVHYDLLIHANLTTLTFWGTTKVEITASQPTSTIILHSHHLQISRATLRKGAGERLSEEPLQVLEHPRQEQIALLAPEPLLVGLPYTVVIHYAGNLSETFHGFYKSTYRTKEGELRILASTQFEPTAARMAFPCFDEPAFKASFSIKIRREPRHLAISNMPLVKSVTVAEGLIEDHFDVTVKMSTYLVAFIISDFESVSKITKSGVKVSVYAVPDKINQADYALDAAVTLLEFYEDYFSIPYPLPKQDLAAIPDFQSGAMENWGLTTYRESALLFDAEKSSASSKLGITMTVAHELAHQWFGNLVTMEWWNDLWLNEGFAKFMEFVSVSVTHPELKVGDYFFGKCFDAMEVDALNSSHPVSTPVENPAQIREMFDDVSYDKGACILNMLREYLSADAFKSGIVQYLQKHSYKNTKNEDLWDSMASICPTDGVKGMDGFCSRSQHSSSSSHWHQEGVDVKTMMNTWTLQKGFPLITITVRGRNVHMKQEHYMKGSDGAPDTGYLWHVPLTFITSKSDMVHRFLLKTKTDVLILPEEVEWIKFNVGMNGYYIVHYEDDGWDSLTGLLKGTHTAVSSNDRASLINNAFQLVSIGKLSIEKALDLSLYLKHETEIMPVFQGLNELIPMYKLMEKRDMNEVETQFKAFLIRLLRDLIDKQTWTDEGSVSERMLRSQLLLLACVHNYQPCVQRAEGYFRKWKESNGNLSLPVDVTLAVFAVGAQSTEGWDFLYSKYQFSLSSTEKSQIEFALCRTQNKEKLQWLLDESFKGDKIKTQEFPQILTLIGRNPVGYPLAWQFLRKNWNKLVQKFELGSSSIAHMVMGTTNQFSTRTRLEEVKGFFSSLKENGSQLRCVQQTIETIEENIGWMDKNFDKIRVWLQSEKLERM
# PGC1a acetyl inh: PGC1a acetylation modulation, inhibitor mode; U2OS PGC1a acetylation, AlphaScreen anti-acetyl-lysine; with virally co-expressed GCN5 acetyltransferase; inhibition, % at 15.6 µM; hit rate 0.17% among 350,000; AID 651687;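 active = every replicate shows inhibition of at least 40%; inconclusive = mean inhibition at least 40% but some replicate below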
# rRNA inh HTS: inhibits bacterial ribosomal RNA function over humanized ribosomes; hit rate 1.6% among 350,000; GFP signal change (wild-type ribosome), % (test concentration not listed); E. coli WT GFP vs humanized-ribosome RFP mutants, fluorescence, 24 h; stronger effect = lower value; DMSO median 0, no signal -100;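 active = significant combined selectivity score with lowered wild-type GFP, culture density cut under 30%, mutant RFP and density less affected; inactive = any of these conditions unmet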
# INS-1E GSIS act: primary screen for activators of insulin secretion dependent on glucose, INS-1E cells, GLuc reporter luminescence; INS-1E GLuc reporter insulin secretion, 2-3 h; activation, % at 16.6 µM; AID 743287; hit rate 0.61% among 370,000;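 active = lowest replicate activation of at least 40%, so every replicate reaches that level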
# CaV13 FRET inh: Primary screen for inhibitors of IQ motif and Ca2+-dependent inactivation inhibitor domain binding in CACNA1D, Förster resonance energy transfer in living cells, …. AID 743397. hit rate 0.098% among 340,000. inhibition, % at 12.3 µM. HEK cells, CFP/YFP FRET ICDI-IQ, plate reader, 10 min; percent FRET-ratio fall versus neutral wells;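 active = mean replicate inhibition of at least 30% and at least 1% of replicates passing that level; inconclusive = only one of the two criteria is met; inactive = neither criterion is met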
# DENV2 CPE: inhibitors of DENV2 cytopathic effect. DENV2-infected cells, cytopathic effect rescue, plate reader. CPE inhibition, % at 9.99 µM. hit rate 1.7% among 350,000; in the data active = CPE inhibition above about 20%, passing the limit was not always enough; inconclusive = no clear call, values can overlap the other calls; tested in BHK-21 cells
# HepG2 tox: kills or reduces viability of HepG2 cells; activity change, negative = cytotoxicity, unspecified at 26 µM; ATP luminescence, 72 h; shares compounds with rRNA inh HTS; AID 743480; 30 tested, under 10 active;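 active = compounds whose fitted half-maximal signal-loss concentration is at most twice their highest valid dose; inconclusive = flat curve with 30 to 70% signal loss, or poor fit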
# AID977621: wild-type E. coli growth inhibition versus H69 humanized strain – H69 mutant RFP, wild-type GFP, cherry-pick, dose response; AID 977621; activity change, negative = inhibition at 50 µM; fluorescence, 24 h; shares compounds with rRNA inh HTS; 1,900 tested, under 10 active;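 active = Wild-type ribosome reporter drop at least double the humanized mutant ribosome reporter drop, growth loss under a set limit; inconclusive = no clear call, values can overlap the other calls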;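 note: wild-type GFP and H69 mutant RFP strains grown together 50/50 in each well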
# AID977628: E. coli growth inhibition, wild-type GFP versus h24 humanized RFP strain, dose response, h24 mutant RFP vs wild-type GFP, cherry-pick | E. coli WT GFP strain growth, fluorescence, 24 h | activity change, negative = inhibition at 50 µM | shares compounds with rRNA inh HTS | 1,900 tested, under 10 active;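 active = compound lowering the normal-ribosome reporter at least twice as much as the humanized-ribosome reporter, growth loss under a set limit; inconclusive = no clear call, values can overlap the other calls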;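 note: wild-type GFP and h24 humanized RFP strains co-cultured 1 to 1 per well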
# Numbers stand for hits; n = inactive; u = inconclusive; x = no result shown; ! = not active in a repeat.
SMILES,ERAP1 inh,PGC1a acetyl inh,rRNA inh HTS,INS-1E GSIS act,CaV13 FRET inh,DENV2 CPE,AID977621,AID977628,others
CCC(=O)N1CC2(CN[C@H](CO)c3c2c2ccc(OC)cc2n3C)C1,x,x,n,n,x,x,x,x,
CCOC(=O)c1cnc2ccccc2c1NCc1ccco1,n,n,-29,n,n,n,x,n,
Nc1[nH]c(C(=O)c2ccccc2)c(-c2ccc(Br)cc2)c1C(=O)c1cccs1,n,x,-34,n,n,n,u,x,
CCC(C(=O)Nc1ccsc1C(=O)OC)c1ccccc1 (stereo unspecified),n,n,-29,n,n,n,n,n,
Cc1ccc(S(=O)(=O)N2C/C=C\CN(S(=O)(=O)c3ccccc3Br)CC2)cc1,x,n,n,n,n,n,x,x,
CC(C)NC(=S)N/N=C/c1ccccc1[N+](=O)[O-],n,n,n,n,n,n,x,x,
O=[N+]([O-])c1ccc2nc(-c3ccccc3[N+](=O)[O-])[nH]c2c1,n,x,-28,n,n,n,x,n,
CCOC(=O)C1CCCN(Cc2c(Cl)cccc2Cl)C1 (stereo unspecified),n,n,-23.3,n,n,n,n,n,
CCCNc1nc2c(c(=O)[nH]c(=O)n2C)n1Cc1ccc(F)cc1,n,n,n,n,n,u,x,x,
COc1ccc2cc(CO)c3cc(OC)c(OC)cc3c2c1,n,x,-28,n,n,n,n,x,
CCCC(=O)Nc1sc2c(c1C(=O)Nc1ccccn1)CCCC2,n,n,-30,n,n,n,n,n,
CN1C(=O)c2cc(NC(=O)c3cccc(F)c3)ccc2OC[C@H]2O[C@@H](CC(=O)NCC3CCCCC3)CC[C@@H]21,n,x,-25!,n,x,n,n,n,
C[C@H](O)C#Cc1ccc([C@H]2[C@H](CO)N3CCCCN(C(=O)c4ccncc4)C[C@@H]23)cc1,n,n,n,n,x,n,x,x,
CCCC[C@@H](O)C1=C(COc2ccccc2)C[C@H]2C(=O)N(Cc3ccccc3)C(=O)[C@H]2[C@H]1CO,n,n,x,x,x,n,x,x,
O=C(CSCc1ccc(Br)cc1)NCc1ccccn1,n,n,-19,n,n,n,n,n,
C[C@@H]1CN([C@H](C)CO)C(=O)c2cc(NC(=O)CCC(F)(F)F)ccc2O[C@@H](C)CCCCO[C@@H]1CN(C)Cc1ccc2c(c1)OCO2,n,n,n,n,x,u,x,x,
Cc1c(C(=O)O)sc2nc(CSc3ncc(C(F)(F)F)cc3Cl)[nH]c(=O)c12,n,n,-33,n,n,n,x,x,HepG2 tox=n
CC(=O)N1c2c(cc(Br)cc2S(=O)(=O)N2CCCCC2)CC1C (stereo unspecified),n,n,-19,n,n,n,x,n,
Cc1noc(C)c1NC(=O)Nc1ccc2c(c1)C(=O)N(C)[C@H]1CC[C@@H](CC(=O)NCc3ccc(Cl)cc3)O[C@@H]1CO2,n,x,n,n,x,u,x,x,
Nc1nc2ccccc2n1CCOc1ccc(F)cc1,n,n,-21,x,n,n,n,n,
O=C(NCc1ccccc1)c1nc(S(=O)(=O)Cc2ccccc2)ncc1Cl,n,n,-24.1,n,n,n,n,n,
COCCn1c(SCC(=O)Nc2ccccc2OC)nc2ccccc21,n,n,-23.7,n,x,n,n,u,
C[C@H]1CN([C@@H](C)CO)S(=O)(=O)c2ccc(C3=CCCCC3)cc2O[C@@H]1CN(C)C,x,n,n,n,x,x,x,x,
CCOc1ccccc1NC(=O)c1ccc2ccccc2c1,n,88,-25,n,n,u,x,u,HepG2 tox=n
OCCC1CN(Cc2cnc(-c3ccc(Cl)cc3)nc2)CCN1C1CCCCC1 (stereo unspecified),x,x,-18,x,n,50,n,n,
SMILES,ERAP1 inh,PGC1a acetyl inh,rRNA inh HTS,INS-1E GSIS act,CaV13 FRET inh,DENV2 CPE,AID977621,AID977628,others
COc1ccc(-c2ccc(C3[C@@H]4CN(C(=O)Nc5ccccc5F)C[C@H]3N4)cc2)cc1 (stereo partly specified),n,n,n,n,x,n,x,x,
CC(C)(C)c1cc(C(=O)N/N=C/c2ccccn2)n[nH]1,n,n,n,n,n,n,x,x,
O=C(CCNC(=O)c1ccco1)Nc1cccc(Br)c1,n,n,-20,n,n,n,n,u,
CO[C@H]1CN(C)C(=O)c2ccc(NC(C)=O)cc2OC[C@@H](C)N(C(=O)C2CCCCC2)C[C@@H]1C,n,x,n,n,x,n,x,x,
CSCCC1NC(=O)N(C(C)C(=O)Nc2cc(Cl)cc(Cl)c2)C1=O (stereo unspecified),n,n,-21,n,n,n,n,n,
CCOC(=O)c1ccc(NC(=O)COc2ccc(CNCCO)cc2OCC)cc1,n,x,-24,n,n,n,n,n,
CC=Cc1ccc2n(c1=O)C[C@@H]1[C@@H](CO)[C@H](C(=O)NCCc3ccncc3)N(CCC(F)(F)F)[C@H]21 (mixture of isomers),n,n,n,n,x,n,x,x,
Cc1noc(C)c1S(=O)(=O)Nc1ccc2c(c1)C(=O)N([C@H](C)CO)C[C@H](C)[C@H](CN(C)C(=O)Nc1ccccc1)O2,n,n,n,n,x,n,x,x,
Cn1c(N)c(C(=O)COC(=O)CCc2nc3ccccc3s2)c(=O)n(C)c1=O,n,n,n,n,n,n,x,x,
CCOc1ccc(CCN2C(=S)N([C@@H](Cc3ccc(O)cc3)CN3CCC[C@@H]3CN3C(=S)NC[C@@H]3CC(C)C)C[C@@H]2Cc2ccccc2)cc1,x,n,n,n,n,n,x,x,
c1ccc(-c2cn(CC3CCCCC3)nn2)cc1,n,n,n,n,n,n,x,x,
COc1ccc(S(=O)(=O)N(C)C[C@@H]2OCCCC[C@H](C)Oc3ccc(NS(=O)(=O)c4cn(C)cn4)cc3C(=O)N([C@@H](C)CO)C[C@H]2C)cc1,n,n,n,n,x,n,x,x,
O=C(O)c1ccc2c(c1)N(Cc1ccccc1)C(=O)c1ccccc1S2,x,n,-24,n,n,n,n,x,
C[C@H]1CN([C@@H](C)CO)C(=O)c2cccc(NS(=O)(=O)c3ccc(F)cc3)c2O[C@H]1CN(C)CC1CCCCC1,n,n,n,n,x,n,x,x,
O=C1c2ccccc2C(=O)N1CCc1c[nH]c2ccccc12,n,n,-21,n,n,n,n,x,
C[C@H]1CN([C@@H](C)CO)C(=O)Cc2cc(N(C)C)ccc2O[C@@H]1CN(C)Cc1ccc(Oc2ccccc2)cc1,n,n,n,n,x,n,x,x,
Cc1ccc(CNC(=O)CN2C(=O)NC(C)(c3ccc(Cl)cc3)C2=O)cc1 (stereo unspecified),n,n,n,n,n,n,x,x,
COc1cccc(CC(=O)OC(C)C(=O)NCc2ccc3c(c2)OCO3)c1 (stereo unspecified),n,n,-30.5,n,n,n,u,u,
